In PubChem BioAssay (NCI) one finds growth data, which are given here for 3 compounds.

The structures appear in SMILES notation. The panel holds about 83,000 compounds, 20% with a hit somewhere; the sample as a whole holds those more often.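 How to read the values: 0–100, growth inhibition (40 = 60% inhibited); 0, no net growth; -100 to 0, cell death (-40 = 40% of starting cells died; -100 = all dead).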 Active and inactive are the calls of the source. The calls were made as follows: active = growth percent below 10; inactive = the rest.

The subject of this assay is MDA-MB-468 breast. The assay is described as follows: NCI-60 one-dose screen, 48 h (100 = growth as untreated, 0 = no growth, -100 = all killed). The following applies: 10 µM unless noted.
Take `Clc1cc(Cl)c(OCCCCCCN2CCNCC2)c(Cl)c1`: the growth is -12.2% (active).

Turning to `CN1CCN(Cc2ccc(NC(=O)c3cncc(C#Cc4cnc(N)nc4)c3)cc2C(F)(F)F)CC1`, the growth was 36% (inactive).

In the case of `Cc1ccc(-c2nn(C)c(=O)c3noc(-c4ccc(C)cc4)c23)cc1`, the growth was 19.8% (inactive).
